Results published in PubChem BioAssay AID485346 (Sanford-Burnham Center for Chemical Genomics, 2010).
Out of some 330,000 compounds screened, about 10,000 (3%) were called active.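 The calls were made as follows: active = inhibition of at least 50% at 8 µM in the primary screen; inactive = the rest.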 For the sample, actives were picked, then their nearest neighbours and some compounds at random.

target: Protein Mdm4 (Homo sapiens) + E3 ubiquitin-protein ligase Mdm2 (Homo sapiens) (UniProt O15151+Q00987); assay: inhibitors of human Mdm2-MdmX association, primary screen, cell-based, luminescence, split luciferase, SaOS-2, uHTS (AID 485346); conditions: SaOS-2 split-luciferase Mdm2/MdmX complementation, at 8 µM, stronger effect = higher value
Sequence (O15151 whole entry, looked up): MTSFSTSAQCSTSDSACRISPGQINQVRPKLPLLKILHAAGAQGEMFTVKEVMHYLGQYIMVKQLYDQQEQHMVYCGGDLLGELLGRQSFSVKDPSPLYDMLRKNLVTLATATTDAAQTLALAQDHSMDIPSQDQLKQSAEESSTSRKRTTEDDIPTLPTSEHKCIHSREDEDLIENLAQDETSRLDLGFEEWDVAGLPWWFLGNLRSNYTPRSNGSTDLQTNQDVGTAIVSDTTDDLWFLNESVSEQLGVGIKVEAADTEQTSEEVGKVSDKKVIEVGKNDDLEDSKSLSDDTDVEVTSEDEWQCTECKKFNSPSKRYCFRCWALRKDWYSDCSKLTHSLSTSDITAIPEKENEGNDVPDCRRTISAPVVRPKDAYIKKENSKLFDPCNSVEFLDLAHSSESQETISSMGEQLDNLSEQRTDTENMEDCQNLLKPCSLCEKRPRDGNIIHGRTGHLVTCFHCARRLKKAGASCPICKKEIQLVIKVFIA
Sequence (Q00987 whole entry, looked up): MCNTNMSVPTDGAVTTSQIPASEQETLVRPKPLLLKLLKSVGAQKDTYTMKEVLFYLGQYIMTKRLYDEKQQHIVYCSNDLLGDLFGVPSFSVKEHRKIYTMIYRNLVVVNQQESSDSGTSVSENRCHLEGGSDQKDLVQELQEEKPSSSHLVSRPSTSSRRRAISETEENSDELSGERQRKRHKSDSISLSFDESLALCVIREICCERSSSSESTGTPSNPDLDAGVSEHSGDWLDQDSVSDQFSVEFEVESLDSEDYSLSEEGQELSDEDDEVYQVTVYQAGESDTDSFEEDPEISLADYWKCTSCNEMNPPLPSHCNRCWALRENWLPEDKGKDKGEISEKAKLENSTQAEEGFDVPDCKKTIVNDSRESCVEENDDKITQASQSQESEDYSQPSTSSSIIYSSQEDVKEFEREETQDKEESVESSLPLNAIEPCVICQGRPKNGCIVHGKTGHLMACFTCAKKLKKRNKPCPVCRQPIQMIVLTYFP

Row | SMILES | inhibition
1 | O=C(CN1CCOc2ccccc21)N1CCC(Cc2ccccc2)CC1 | 25.3% (inactive)
2 | Cc1ccc(C)c(NC(CC(=O)c2ccccc2)C(=O)OCC(=O)c2cccs2)c1 (configuration not stated) | -9.67% (inactive)
3 | CCOc1cc(/C=N/Nc2cc(C)nc3ccc(C)cc23)ccc1O | 3.4% (inactive)
4 | COc1ccc(C(=O)OCC(=O)N2CC(=O)Nc3ccccc32)cc1Br | -3.51% (inactive)
5 | CN(C)/C=C/c1c(C#N)c(=O)ncn1Cc1ccccc1 | 13.9% (inactive)
6 | CCOC(=O)/C(=C\c1ccc([N+](=O)[O-])cc1)C(=O)c1cc(C(C)=O)c(Nc2ccccc2)s1 | 99.3% (active)
7 | C#CCOCCOCCOCCNc1nc(N2CCN(C(=O)CCCCCCCCCCNC(=O)[C@H](CCCCN)n3cc(C)nn3)CC2)nc(N2CCN(C(=O)CCCCCCCCCCNC(=O)[C@H](CO)n3cc(CCCSC)nn3)CC2)n1 | 52.3% (active)
8 | COc1ccc(C2CC(=O)Oc3ccc(C(C)(C)C)cc32)cc1 (configuration not stated) | 21.6% (inactive)
9 | COc1ccc(CN2CN(C3CCCC3)CSC2=S)cc1 | 34.2% (inactive)
10 | O=[N+]([O-])c1c(NCCO)cc(Sc2nc3ccccc3s2)c2nonc12 | 50.1% (active)
11 | COc1ccc(C#Cc2c(-c3ccc(OC)cc3)oc3ccc(-c4ccc5c(c4)OCO5)cc23)cc1 | -2.23% (inactive)
12 | Brc1cc(Br)c(Oc2cc(Br)c(Br)cc2Br)cc1Br | 15.4% (inactive)
13 | Brc1ccc(CN2CC[C@H]3C=CCc4cccc(c43)C2)cc1 | 3.41% (inactive)
14 | O=S(=O)(NCC1CN(S(=O)(=O)c2ccc3c(c2)OCCO3)C1)c1c(F)cccc1F | -1.76% (inactive)
15 | CC1CN(C(=O)CCC(=O)NC2CCN(Cc3ccccc3)CC2)c2ccccc2O1 (configuration not stated) | 22.7% (inactive)
16 | Cc1ccccc1OCC(=O)Nc1ccc(S(=O)(=O)N2CCOCC2)cc1 | -21.2% (inactive)
17 | CC(=O)N1CCc2c(sc(NC(=O)CCS(=O)(=O)c3ccc(C)cc3)c2C(N)=O)C1 | 25.4% (inactive)
18 | C=CCn1c(C)cc(C(=O)CN2C(=O)c3ccccc3C2=O)c1C | 68% (active)
19 | COc1ccc(C)c(Cn2c(-c3nonc3N)nc3ccccc32)c1 | 45.6% (inactive)
20 | CCN1C(=O)/C(=C\N2CCN(c3cccc(Cl)c3)CC2)SC1=S | 64.2% (active)
21 | Cc1cccc(N2Cc3ccccc3C2=NC(=O)c2ccc(Cl)nc2)c1 | 1.07% (inactive)
22 | CC(C)c1ccc(NC(=O)C2CCCN(S(=O)(=O)c3cccnc3)C2)cc1 (configuration not stated) | 20.9% (inactive)
23 | COc1ccccc1N(C)C(=O)c1cc(S(=O)(=O)N2CCc3ccccc32)cn1C | 14.1% (inactive)
24 | Cc1ccc(N(Cc2cc3ccccc3[nH]c2=O)C(=O)c2cccs2)cc1 | -12.3% (inactive)
25 | Cc1cc(NC(=O)CSc2nc3cc(Cl)ccc3c(=O)n2Cc2ccco2)no1 | 40.1% (inactive)
26 | COCCNC(=O)COc1ccc(N(C)S(=O)(=O)c2ccc3ccccc3c2)cc1 | 16.8% (inactive)
27 | CC(=N\NC(=O)c1cc(Br)ccc1O)/C(=N/O)C(=O)Nc1ccccc1 | 36.7% (inactive)
